Source: PubChem
In the library only some 12% were active in any assay of this set; here they are far more common.
JMJD2A Tudor: qHTS Assay for Inhibitors of JMJD2A-Tudor Domain; 390,000 tested, 4.4% active; Potency, µM (titrated, usually from 114 µM), for the others: top-dose activity change, negative = inhibition, hits mostly inhibitors; Lysine-specific demethylase 4A (Homo sapiens), O75164; AlphaScreen JMJD2A-Tudor / H3K4me3 peptide binding; note: % is set by controls: 0 for no effect and ±100 for the full control effect; nearly all actives have a fitted effect of over 50% in size
HP1b binding inh: HTS for Inhibitors of HP1-beta Chromodomain Interactions with Methylated Histone Tails. Chromobox protein homolog 1 (Homo sapiens), P83916. 390,000 tested, 0.56% active. AlphaScreen HP1-beta / biotin-H3K9me3 peptide binding. AID 540317, 2011. Potency, µM (top dose mostly 114 µM), inactives show at the top dose activity change, negative = inhibition, actives largely listed as inhibitors; note: nearly all actives have a fitted effect of over 70% in size
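HP1-beta protein (50 nM final) preincubated 30 min at room temperature with biotinylated H3(1-18)K9me3 peptide (50 nM) in PBS pH 7.4, 0.01% Tween-20, then compound added for 30 min. AlphaScreen streptavidin donor/nickel chelate acceptor beads (10 ug/mL final), 30 min dark, luminescence read.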
BAZ2B block: qHTS Assay for Inhibitors of BAZ2B. AlphaScreen BAZ2B-H3K14Ac peptide displacement. Bromodomain adjacent to zinc finger domain protein 2B (Homo sapiens), Q9UIF8. 360,000 tested, 4.4% active. AID 504333, 2011. Potency, µM (series often up to 114 µM), for the others: at the top dose activity change, negative = inhibition, usual class: inhibitors; note: % is set by controls: 0 for no effect and ±100 for the full control effect; nearly all actives have a fitted effect of over 60% in size
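BAZ2B (50 nM) with biotin-H3(5-23)K14Ac peptide (50 nM) in PBS pH 7.4, 0.01% Tween-20, preformed 30 min, then compound 30 min at room temperature; top concentration 110uM. AlphaScreen streptavidin donor/nickel chelate acceptor beads (10 ug/mL final), 20 min dark, signal read.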
L3MBTL1 inh: qHTS Assay for the Inhibitors of L3MBTL1; Lethal(3)malignant brain tumor-like protein 1 (Homo sapiens), Q9Y468; 230,000 tested, 0.66% active; Potency, µM (top dose mostly 57.1 µM), inactives show at the top dose activity, negative = inhibition, usual class: inhibitors; AlphaScreen L3MBTL1–H3K9me1 peptide binding; note: % is set by controls: 0 for no effect and ±100 for the full control effect; nearly all actives have a fitted effect of over 60% in size
Target sequence (Q9Y468 whole entry, looked up): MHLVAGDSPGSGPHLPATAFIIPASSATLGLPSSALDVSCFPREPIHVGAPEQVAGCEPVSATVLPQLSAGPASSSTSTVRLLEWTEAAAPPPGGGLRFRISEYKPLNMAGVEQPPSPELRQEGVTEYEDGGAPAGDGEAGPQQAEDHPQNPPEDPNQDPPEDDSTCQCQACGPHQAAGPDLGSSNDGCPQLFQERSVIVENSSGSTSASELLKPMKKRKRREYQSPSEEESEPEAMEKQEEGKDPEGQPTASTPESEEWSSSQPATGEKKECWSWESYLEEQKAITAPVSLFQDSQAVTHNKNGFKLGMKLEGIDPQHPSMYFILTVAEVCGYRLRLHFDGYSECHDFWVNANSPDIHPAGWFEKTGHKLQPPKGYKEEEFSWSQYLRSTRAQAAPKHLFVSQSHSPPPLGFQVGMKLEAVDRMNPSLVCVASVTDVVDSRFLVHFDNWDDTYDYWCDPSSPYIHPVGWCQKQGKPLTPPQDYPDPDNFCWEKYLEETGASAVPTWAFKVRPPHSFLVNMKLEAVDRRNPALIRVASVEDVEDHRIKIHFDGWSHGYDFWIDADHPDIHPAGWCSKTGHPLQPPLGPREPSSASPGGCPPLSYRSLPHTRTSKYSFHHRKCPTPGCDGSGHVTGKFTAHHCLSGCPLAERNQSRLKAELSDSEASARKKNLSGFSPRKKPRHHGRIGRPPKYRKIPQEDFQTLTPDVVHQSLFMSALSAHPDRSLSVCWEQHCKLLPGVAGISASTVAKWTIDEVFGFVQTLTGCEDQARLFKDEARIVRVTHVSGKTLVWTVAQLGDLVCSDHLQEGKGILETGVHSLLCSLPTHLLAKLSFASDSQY
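AlphaScreen proximity signal between nickel-chelate acceptor and streptavidin donor beads (final 10 ug/mL) reports binding of 50 nM L3MBTL1 to 75 nM biotin-H3 K9me1 peptide; complex incubated with compounds 30 min at room temperature; cefsulodin titration as control.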
Sfp inh: qHTS Assay for Inhibitors of Bacillus subtilis Sfp phosphopantetheinyl transferase (PPTase); 4'-phosphopantetheinyl transferase ffp (Bacillus subtilis), Q9F4F7; Potency, µM, without a hit: largest response in the series, negative = inhibition, hits mostly inhibitors; Biochemical Sfp PPTase activity, qHTS; 310,000 tested, 3.5% active;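 note: the enzyme is Sfp with the accession as filed and its product quenches rhodamine fluorescence; 0% = enzyme reaction without inhibitor and -100% = no enzyme wells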
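Step 1, compound plus 15 nM Sfp-PPTase, 15 min, room temperature. Step 2, add rhodamine-CoA (5 uM) and BHQ-2-YbbR (12.5 uM). Step 3, read 525/598 nm fluorescence at 0 and 30 min.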
G9a block: qHTS Assay for Inhibitors of Histone Lysine Methyltransferase G9a; Potency, µM (highest dose often 102 µM), for the others: at the highest dose activity, negative = inhibition, most hits filed as inhibitors; 350,000 tested, 8.8% active; Histone-lysine N-methyltransferase EHMT2 (Homo sapiens), Q96KQ7; G9a H3K9 monomethylation, AlphaScreen, 2 h; AID 504332, 2011; note: % is set by controls: 0 for no effect and ±100 for the full control effect; nearly all actives have a fitted effect of over 75% in size
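Enzyme 20 nM + cpd, 15 min RT; add b-H3K9 pep 500 nM / SAM 20 uM; 2 h RT; anti-H3K9me1 Ab 0.5 ug/mL + SA donor / anti-rabbit acceptor beads 20 ug/mL each, 10 min; AlphaScreen read.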
Starred values were filed as active, the others as inactive; ? = inconclusive; / = no result given; [ ] = remark or other dose. Calls come from the whole dose curve; as a rule, active = well fitted curve in the direction sought with a large enough effect; inconclusive = small, poorly fitted or top-dose-only effect, or another doubt; inactive = no such curve, though single readings can be large; an effect the other way counts as inactive or inconclusive. Potency is the fitted concentration of half-maximal effect.

SMILES | JMJD2A Tudor | HP1b binding inh | BAZ2B block | L3MBTL1 inh | Sfp inh | G9a block
COc1ccc(CC(=O)Nc2ccc(S(=O)(=O)NCC3CCCO3)cc2)cc1 (centres undefined) | -13% | -7% | 7% | 12% | ? | 10µM*
CCOC(=O)c1c[nH]c2ccc3ccccc3c2c1=O | -15% | 19% | -34% | -3% | -4% | -100%
Cc1cccn2c(=O)cc(COc3cccc(NC(=O)COc4ccccc4)c3)nc12 | -13% | 12%[57 µM] | 0% | / | / | -20%[59 µM]
CN(C)S(=O)(=O)c1cc(NC(=O)CN2CCN(c3ccc(O)cc3)CC2)ccc1Cl | -14% | 5% | ? | -8% | -99% | 4µM*
NC(=O)CSc1oc(-c2ccco2)nc1S(=O)(=O)c1ccc(Cl)cc1 | -19% | 11% | -25% | / | -2% | 32µM*
O=C(O)c1ccc(N/N=C/c2ccc(OC(=O)c3cccc(Cl)c3)cc2)cc1 | -19%[11.4 µM] | ? | 50µM* | / | 40µM* | 2%[12.7 µM]
O=C(NCCc1ccccc1)c1ccc2c(c1)N(Cc1ccc(Cl)cc1)C(=O)c1ccccc1S2(=O)=O | -11% | 38% | -15% | / | / | -6%[59 µM]
COc1ccc(C(=O)N2CCC[C@@]3(CCN(Cc4cc(C(F)(F)F)cc(C(F)(F)F)c4)C3)C2)cc1 | / | / | / | / | 40% | -8%[12.7 µM]
CNS(=O)(=O)c1cn(CC(=O)Nc2ccc(OC)c(Cl)c2)cc1S(=O)(=O)NC | -1% | 11% | -28% | / | / | -20%[59 µM]
Cc1oc(C)c2c(=O)cc(-c3ccc4c(c3)OCO4)cc(OC(=O)c3cccc(Cl)c3)c12 | -34% | 17% | -15% | / | / | ?
CC(=O)c1cc(-c2ccccc2)n(CCC(=O)NC2CCC(C)CC2)c1C (centres undefined) | -5%[57.1 µM] | 15% | -27% | -4% | -4% | 23%
CN(C)c1cccc(C(=O)Nc2nnc(Cc3ccccc3)s2)c1 | ? | 4% | -31% | / | -8% | 40µM*
COc1ccc(Cl)cc1-n1nnc(-c2nsc(NC(=O)c3ccccc3Cl)n2)c1C | -2% | 30% | 15% | / | / | 2%[59 µM]
CC1CCCCC1NC(=O)CCCCCn1c(=S)[nH]c2ccsc2c1=O (centres undefined) | 3% | 34% | -1% | / | 3% | 28µM*
Cn1c(=O)c([N+](=O)[O-])c(NCc2ccccc2)c2ccccc21 | -6% | 40% | -1% | -2% | 1% | 50µM*
CCOC(=O)c1cnc2ccc(Cl)cc2c1Nc1ccc(N2CCOCC2)cc1 | 35µM* | ? | 14µM* | / | / | 7.1µM*
CCN(CC)CCNCc1cc(Cl)c(OCC(=O)Nc2ccccc2)c(OC)c1 | -2% | 45% | -31% | -2% | 5% | 45µM*
Cc1ccc(NC(=O)Cn2c(=O)nc(-c3ccccc3F)c3cc(Cl)ccc32)c(Br)c1 | -2% | 39% | -23% | / | / | -14%[59 µM]
CN(C)c1ccc(/C=C(/NC(=O)c2ccccc2)C(=O)NCCCn2ccnc2)cc1 | -35% | 1% | 35µM* | / | 1% | 8%[0.0925 µM]
Cc1ccc(OCC(=O)NC(C)c2ccccc2)cc1 (centres undefined) | 7% | 50% | 0% | 3% | 14% | ?
O=C(CN1C(=O)COc2ccc(S(=O)(=O)N3CCOCC3)cc21)N1CCN(c2ccc(F)cc2)CC1 | -15% | 23% | -11% | / | / | 8%[59 µM]
Cc1ccn2c(=O)cc(CSc3nnc(NC(=O)c4ccccc4Cl)s3)nc2c1 | -9% | 15%[57 µM] | 5% | / | / | 7%[59 µM]
COc1ccc(NC(=O)c2ccc(-c3ccccc3C(F)(F)F)o2)cc1 | -13% | 35% | 8% | 13% | -9% | 71µM*
CCC(Sc1n[nH]c(=O)[nH]c1=O)C(=O)OCc1ccccc1 (centres undefined) | -10% | 28% | 0% | / | ? | ?
O=C(CCS(=O)(=O)c1ccccc1)Nc1nc2cc3c(cc2s1)OCCO3 | -25% | 38% | 79µM* | / | -18% | ?
SMILES | JMJD2A Tudor | HP1b binding inh | BAZ2B block | L3MBTL1 inh | Sfp inh | G9a block
Cc1ccc(S(=O)(=O)N2CCC(c3nc(-c4cccs4)nc4ccccc34)CC2)cc1 | -8% | 12% | / | / | / | /
CCN(CC)c1cccc(OC2=NS(=O)(=O)c3ccccc32)c1 | 63µM* | -21% | 56µM* | -3% | -4% | 16µM*
CN(C(=O)COC(=O)C1CCN(S(=O)(=O)c2c(Cl)cccc2Cl)CC1)C1CCCCC1 | -8% | 66% | -29% | -2% | / | 40µM*
CC(C)C[C@@H](C(=O)NC1CCN(Cc2ccccc2)CC1)N1C(=O)N2CCc3c([nH]c4ccccc34)[C@@]2(C)C1=O | 40µM* | ? | ? | ? | 10% | ?
Cc1cc2c(s1)c1cnn(Cc3ccc(C(=O)O)cc3)c(=O)c1n2C | -5% | / | / | / | / | /
Cc1cccc(-c2nc3scc(CCNC(=O)c4ccc(Br)o4)n3n2)c1 | -6% | 16%[57 µM] | -20% | / | / | 2%[59 µM]
CCN(CC)CCC(c1ccc(N(C)C)cc1)c1c(OC)cc(OC)c2ccc(=O)oc12 (centres undefined) | 45µM* | -27% | 40µM* | / | 0% | ?
CN(C)c1ccc(NC(=O)c2cccc(N3C(=O)C4C5C=CC(C5)C4C3=O)c2)cc1 (centres undefined) | -25% | -20% | -34% | -6% | 14% | 10µM*
Cc1ccc2c(c1)C(c1ccccc1)N(C(=O)c1ccc(OC(C)C)cc1)CC(=O)N2 (centres undefined) | ? | -8% | -37% | / | / | -2%[59 µM]
CCOc1ccc(-c2cc(OC(=O)c3ccccc3)c3c(C)oc(C)c3c(=O)c2)cc1 | ? | -8% | 35µM* | / | / | 11µM*
Cn1cc(/C=C2/SC(=O)N(CC(=O)Nc3ccc4c(c3)OCO4)C2=O)c2ccccc21 | -1% | 13% | -1% | 2% | 0% | 26%
Cc1ccc(C)c(-n2cc(CNCCc3cnccn3)c(-c3ccccc3)n2)c1 | -8% | 31% | -20% | -6% | 1% | 0%
COc1cccc(-c2n[nH]c3c2CCC3)c1 | -15% | 21% | -21% | 23% | 15% | 8%
O=C(Nc1nnc(-c2ccc(Cl)cc2)o1)C1=COCCO1 | ? | 28% | 50µM* | -16% | 17% | 48%[59 µM]
S=c1[nH]nc(-c2ccc(Br)cc2)n1-c1ccc(Br)cc1 | -31% | 20% | -12% | -11% | 22% | 8.9µM*
S=C(NC1CCCCC1)N1CCN(Cc2ccccc2)CC1 | -14% | 21% | -4% | -8% | 4% | 6%[59 µM]
CCc1nnc(NC(=O)c2ccc(S(=O)(=O)N(C)c3ccccc3)cc2)o1 | 25µM* | 6% | / | / | 19% | -19%
Cc1cc(C)c2c(N=NN3CCCCC3)[nH]nc2n1 | -1% | 14% | -12% | -3% | -23% | 45µM*
C/C(CC1CC(C)OC1=O)=N\NC(N)=S (centres undefined) | ? | -12% | ? | -6% | 25µM* | 35µM*
